High-throughput results as filed in PubChem BioAssay.
KB-V1 MDR tox: KB-V1 MDR subline cytotoxicity; actives 3.4% (n = 400,000); Potency, µM (titrated, usually from 46.1 µM), usual class: cytotoxic; KB-V1 MDR cells viability, CellTiter-Glo, 72 h; further: on the % scale 0 is the no-effect control and ±100 the full control effect; nearly all actives have a fitted effect of over 60% in size
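KB-V1, DMEM (no phenol red) + 10% FBS; cpd pin-transferred, titration series; 72 h, 37 degrees C; CellTiter-Glo, luminescence. Data normalized, curve-fit.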
KB-3-1 cytotox: KB-3-1 parental cell cytotoxicity. KB-3-1 viability, CellTiter-Glo ATP luminescence, 72 h. Potency, µM (doses to about 46.1 µM), usual class: cytotoxic. actives 1.4% (n = 400,000); further: on the % scale 0 is the no-effect control and ±100 the full control effect; nearly all actives have a fitted effect of over 60% in size
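Here the drug-naive KB-3-1 line serves as comparator for MDR sub-line selectivity; cells received compound titrations, 72 h at 37 °C, then CellTiter-Glo readout.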
SW480 rereplic: DNA re-replication induction in SW480 cells; SW480 DNA re-replication, Hoechst DNA content imaging, 48 h; Potency, µM (highest dose often 46.1 µM), for inactives: at the top dose re-replication activation, hits mostly activators; actives 1.8% (n = 340,000); further: % of control where 0% means no effect; nearly all actives have a fitted effect of over 55% in size
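Readout is total intensity of Hoechst-stained nuclei, excited at 405 nm and collected at 500-530 nm. Compound treatment lasted 48 hr at 37 C in 5% CO2 before staining.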
ELG1 DNA repair: ELG1-dependent DNA repair inhibition; HEK293T ELG1-luciferase reporter, luminescence, 16 h; DNA damage induced by 5-fluorouridine; Potency, µM (highest dose often 46.1 µM), for inactives: at the top dose activity change, negative = inhibition, usual class: inhibitors; actives 2.3% (n = 330,000); further: on the % scale 0 is the no-effect control and ±100 the full control effect; nearly all actives have a fitted effect of over 55% in size
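Step one: seed 2,000 cells per well. Step two: pin-transfer compound or DMSO alongside 5-fluorouridine. Step three: incubate 16 hr, 37 °C, 5% CO2. Step four: add ONE-Glo, wait 30 min, read luminescence.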
MCF10A rereplic: DNA re-replication induction in MCF 10a cells. MCF 10A DNA re-replication, Hoechst nuclear intensity, 48 h. Potency, µM (highest dose often 46.1 µM), inactives show at the highest dose activity, positive = re-replication, usual class: activators. actives 2.9% (n = 350,000); further: % of control where 0% means no effect; nearly all actives have a fitted effect of over 50% in size
The depositor's hits bear a star; i = inactive; ? = inconclusive; . = not tested or not shown; ! = not active in a repeat. A selection: hits, their analogues and other compounds. The true share with any hit is near 8.1%. The call rests on the fitted dose curve; in most records, active means well fitted curve in the direction sought with a large enough effect; inconclusive means small, poorly fitted or top-dose-only effect, or another doubt; inactive means no such curve, though single readings can be large; an effect the other way counts as inactive or inconclusive. Potency means the concentration at half of the fitted maximal effect.

SMILES | KB-V1 MDR tox | KB-3-1 cytotox | SW480 rereplic | ELG1 DNA repair | MCF10A rereplic
COC(=O)c1cc(NC(=O)c2ccc([N+](=O)[O-])cc2)c(=O)oc1C | i | i | ? | -4.5% | -0.7%
Cc1nc2ccccc2nc(C)c1=NOCc1cccc(Cl)c1 | i | i | 0.7% | 1.6% | 1.6%
CC1CCc2c(sc(NC(=O)COC(=O)c3ccccc3NCc3ccco3)c2C#N)C1 (stereo not drawn) | i | i | 4.4% | 4.5% | 13.7%
CCCCOc1ccc(C(O)(CCC)CCN2CCOCC2)cc1 (stereo not drawn) | 10.3µM* | 23.1µM* | ? | -8.0% | ?
Cc1ccc(N/C(N)=N/c2nc(CSc3nnc(N)s3)cc(=O)[nH]2)cc1 | i | i | 1.2% | -3.9% | 0.3%
O=C1CC(c2ccco2)CC(O)=C1C=Nc1cc(Cl)cc(Cl)c1 (stereo not drawn) | i | i | -3.7% | 5.0% | 3.4%
COc1ccc(-c2c(C#N)c(N)nc3c2CCC3)cc1 | ? | i | 20.6µM* | 7.3% | 2.91µM*
Cc1ccc(NS(=O)(=O)c2ccc(C(=O)NC3CCN(Cc4ccccc4)CC3)cc2)cc1 | . | . | 18.4µM* | ? | 7.6%
CC1=NOC(=O)/C1=C\c1ccc(-c2cccc(Cl)c2)o1 | ? | i | ? | ? | 16.4µM*
Nc1ncnc2c(C3OC(CO)C(O)C3O)c[nH]c12 (stereo not drawn) | 0.291µM* | 0.184µM* | 0.206µM* | . | ?
CC(C)CNC(=O)c1ccccc1NC(=O)c1ccc(CSc2ccccc2)cc1 | 13µM* | i | 17.7% | -0.1% | ?
O=c1/c(=C\c2ccc(O)cc2)sc2nc(-c3ccccc3)c(-c3ccccc3)n12 | i | i | 2.9% | 2.8% | 9.5%
CCc1ccccc1NC(=O)CN(C)C(=O)CSc1nnc(Nc2cccc(C)c2C)s1 | 18.4µM* | i | -4.4% | ? | 14.6%
COc1ccc(S(=O)(=O)N2CCOC23CCN(S(=O)(=O)c2ccccc2)CC3)cc1 | i | i | 7.31µM* | 11.6% | 6.0%
c1ccc(CN(CC2=NCCN2)c2ccccc2)cc1 | i | i | 0.231µM*! | 2.1% | 8.7%
COc1ccc2c(c1)/C(=C\c1cccc(/C=C3/C(=O)Nc4ccc(OC)cc43)n1)C(=O)N2 | i | 1.84µM* | 2.91µM* | . | ?
COc1ccc(Br)cc1CN(C)CC(=O)Nc1cc(Cl)ccc1Cl | 7.31µM* | i | 4.0% | -23.1% | ?
CSc1ccc(CCNC(=O)CCc2c(C)nc3c(c(C)nn3-c3ccccc3)c2C)cc1 | i | i | . | . | .
CN(CC(=O)Nc1ccc(F)cc1)C(=O)CSc1nnc(Cc2ccccc2)o1 | 16.4µM* | i | -3.1% | -27.7% | 4.0%
CN(CC(=O)Nc1ccccc1Cl)C1CCCCC1 | i | i | 15.6% | -0.2% | 7.2%
CCOC(=O)N1CCN(CCC(=O)c2ccc(Cl)cc2)CC1 | ? | 20.6µM* | ? | 0.1% | ?
OCCOCCN1CCN(C2=Nc3ccccc3Sc3ccccc32)CC1 | i | i | -9.5% | ? | -19.9%
COc1cccc(CN(C)CC(=O)N2CCN(S(=O)(=O)c3ccccc3)CC2)c1 | i | i | . | . | .
Fc1ccc2nncc(SCc3ccccc3Cl)c2c1 | i | i | 18.4% | . | 18.4µM*
CCN1CCN(S(=O)(=O)c2ccc(Cl)c(C(=O)NCc3nc4ccccc4[nH]3)c2)CC1 | i | ? | 10.3µM* | 0.8% | ?
SMILES | KB-V1 MDR tox | KB-3-1 cytotox | SW480 rereplic | ELG1 DNA repair | MCF10A rereplic
CCOc1ccccc1NS(=O)(=O)c1ccc(OC)c(OC)c1 | 25.9µM* | i | -24.0% | -17.0% | 16.0%
CCn1c(SCC(=O)c2c[nH]c3ccccc23)nnc1-c1cccs1 | ? | 16.4µM* | 14.6µM* | -17.6% | ?
O=C(CN1CCN(S(=O)(=O)c2cc(Br)ccc2Br)CC1)NCc1ccccc1Cl | 3.66µM* | i | 10.8% | . | 11.7%
COC(=O)c1ccc(CNC(=O)c2ccc(S(=O)(=O)N3CCCC(C)C3)cc2)cc1 (stereo not drawn) | 16.4µM* | i | -5.0% | 4.4% | -1.1%
Cc1nnsc1C(=O)Oc1ccccc1Cl | i | i | . | . | .
O=C(CCn1cnnn1)Nc1ccccc1F | i | i | -0.8% | -3.3% | -7.4%
